The source of these data is PubChem BioAssay (NCI).

Compounds without any hit were thinned out: in the full panel of roughly 83,000, 20% have a hit.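 96-well plates, one dose, 48 hours. Percent growth reported; active if below 10.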 A number with no mark means an inactive call. Activity calls are given as the source filed them.

Common to all, as to experiment: NCI-60 one-dose screen, 48 h (100 = growth as untreated, 0 = no growth, -100 = all killed)
In one assay the test system is T-47D breast. To be noted: 10 µM unless noted.
For the next assay, the system named is BT-549 breast. To be noted: 10 µM unless noted.
The subject of a further assay is MDA-MB-435 melanoma. To be noted: 10 µM unless noted.
For the next assay, the system named is SW-620 colon. To be noted: 10 µM unless noted.
Another assay deals with MCF7 breast. The note with it: 10 µM unless noted.
A further assay has as its system HCT-116 colon. The note with it: 10 µM unless noted.
The next assay relates to HCC-2998 colon. The note with it: 10 µM.
The test system of a further assay is KM12 colon. The note with it: 10 µM unless noted.

Regarding `CO[C@H]1C[C@@H]2CC[C@@H](C)[C@@](O)(O2)C(=O)C(=O)N2CCCC[C@H]2C(=O)O[C@H]([C@H](C)C[C@@H]2CC[C@@H](OCCO)[C@H](OC)C2)CC(=O)[C@H](C)/C=C(\C)[C@@H](O)[C@H](OC)C(=O)[C@H](C)C[C@H](C)\C=C/C=C/C=C/1C`, the growth with T-47D breast is 7.51% (active); in the assay with BT-549 breast it was 42.3%; in the assay on MDA-MB-435 melanoma it was 56.4%; in the assay on SW-620 colon, 53.7%; in the assay on MCF7 breast, 35.8%; in the assay on HCT-116 colon it was 64.3%. The growth is 66% with HCC-2998 colon and 55.3% with KM12 colon.

As to `CN1CC[C@@H](c2c(O)cc(O)c3c(=O)cc(-c4ccccc4Cl)oc23)[C@@H]1CO`, the growth in the assay on T-47D breast was -8.71% (active); in the assay on BT-549 breast it was -4.92% (active); in the assay with MDA-MB-435 melanoma, -67.9% (active); with SW-620 colon, 4.02% (active); in the assay on MCF7 breast, 4.7% (active); in the assay with HCT-116 colon, 3.53% (active). Moreover, the growth is -25.8% (active) in the assay with HCC-2998 colon and 3.84% (active) with KM12 colon.

On to `NC1=Nc2ccccc2N(O)N1`, for which the growth with T-47D breast is 87.1%; with BT-549 breast, 95%; in the assay with MDA-MB-435 melanoma, 106%; with SW-620 colon, 105%; in the assay on MCF7 breast, 94.2%; in the assay on HCT-116 colon it was 93.3%. Besides, the growth with HCC-2998 colon was 91.3%; in the assay with KM12 colon, 104%.

Turning to `O=C(c1ccc(F)c(F)c1Nc1ccc(I)cc1F)N1CC(O)([C@@H]2CCCCN2)C1`, the growth in the assay on T-47D breast is 11.8%; with BT-549 breast, 47.1%; in the assay on MDA-MB-435 melanoma, 21%; in the assay on SW-620 colon, 17.5%; in the assay with MCF7 breast, 14.1%; in the assay with HCT-116 colon, 5.24% (active). The growth in the assay with HCC-2998 colon is -51.9% (active); in the assay with KM12 colon, 12.1%.

As for `CN1CCN(CC(=O)Nc2ccc(-c3nc4ccccc4s3)cc2)CC1`, the growth is 54.1% in the assay on T-47D breast; 80.7% with BT-549 breast; 25.4% in the assay with MDA-MB-435 melanoma; 102% with SW-620 colon; 36.8% with MCF7 breast; 70.9% in the assay with HCT-116 colon. The growth in the assay with HCC-2998 colon is 77.3%; with KM12 colon, 85.6%.

In the case of `CC(C)(C)c1ccc(Cn2cc(CSc3nc4ccccc4s3)nn2)cc1`, the growth in the assay with T-47D breast was 73.4%; in the assay on BT-549 breast, 87.7%; in the assay with MDA-MB-435 melanoma, 106%; with SW-620 colon it was 97.3%; in the assay with MCF7 breast, 91.4%; in the assay with HCT-116 colon, 121%. Besides, the growth is 104% in the assay with HCC-2998 colon and 101% in the assay on KM12 colon.

Regarding `Nc1c2c(c(O)c3c1=C(CO)C=N3)=NCCS2=O` (stereo not given), the growth was -42.6% (active) in the assay with T-47D breast; -74.4% (active) in the assay on BT-549 breast; -82.7% (active) with MDA-MB-435 melanoma; -18% (active) in the assay with SW-620 colon; -50.6% (active) in the assay with MCF7 breast; -49.3% (active) in the assay with HCT-116 colon. Moreover, the growth was -87.8% (active) in the assay with HCC-2998 colon and -27.7% (active) in the assay with KM12 colon.

With `C[N+](C)(CCOC(c1ccccc1)c1ccccc1)CC(=O)OCc1ccccc1`, the growth in the assay on T-47D breast was 120%; in the assay on BT-549 breast, 94.8%; with MDA-MB-435 melanoma, 97.9%; in the assay with SW-620 colon it was 108%; in the assay with MCF7 breast, 97%; with HCT-116 colon it was 105%. The growth in the assay on HCC-2998 colon was 106%; in the assay on KM12 colon it was 99.9%.

Regarding `COc1cc2c(cc1OCCCN1Cc3ccc(OCCCCC(=O)N4CCC(CCN5CCCC5)CC4)cc3C1)N=C(N)C21CCCC1`, the growth is 56.2% with T-47D breast; 63.4% with BT-549 breast; 81.5% with MDA-MB-435 melanoma; 66.4% in the assay with SW-620 colon; 58.5% in the assay on MCF7 breast; 68.1% with HCT-116 colon. Besides, the growth with HCC-2998 colon is 101%; with KM12 colon, 78.5%.

As to `c1cc[n+](Cc2c3ccccc3cc3c2ccc2ccccc23)cc1`, the growth in the assay with T-47D breast was 30.8%; with BT-549 breast, 10.4%; in the assay with MDA-MB-435 melanoma, 51%; with SW-620 colon it was 57.4%; with MCF7 breast, 31.9%; with HCT-116 colon, 58.1%. Also, the values for the growth with HCC-2998 colon and with KM12 colon were 42.8% and 35.9%, respectively.

As to `C=CC(=O)Nc1cc(Nc2nccc(-c3cn(C)c4ccccc34)n2)c(OC)cc1N(C)CCN(C)C`, the growth in the assay with T-47D breast was -60.8% (active); with BT-549 breast it was -39.7% (active); with MDA-MB-435 melanoma it was -93.9% (active); in the assay with SW-620 colon it was -63.7% (active); in the assay on MCF7 breast, -61.3% (active); in the assay on HCT-116 colon it was -79.8% (active). Also, the growth in the assay on HCC-2998 colon was -86.4% (active); in the assay on KM12 colon, -47.7% (active).

As for `Nc1c(C(=O)c2ccccc2)sc2nc(-c3cccs3)ccc12`, the growth is 41.8% in the assay on T-47D breast; 59.6% in the assay on BT-549 breast; -5.48% (active) in the assay with MDA-MB-435 melanoma; 28.4% in the assay with SW-620 colon; 34.2% with MCF7 breast; 13.3% in the assay with HCT-116 colon. The figures for the growth in the assay on HCC-2998 colon and with KM12 colon were 32.3% and 28.3%, respectively.

Regarding `NC1(c2ccc(-c3nc4ccn5c(=O)[nH]nc5c4cc3-c3ccccc3)cc2)CCC1`, the growth in the assay with T-47D breast is -70.4% (active); with BT-549 breast, 17%; in the assay with MDA-MB-435 melanoma it was 27%; in the assay on SW-620 colon, 55%; in the assay on MCF7 breast, 12.2%; with HCT-116 colon it was 23.3%. The growth in the assay with HCC-2998 colon is 33.6%; in the assay with KM12 colon, 26.9%.

Regarding `C/C=C/C=N/NC(=S)Nc1ccccc1`, the growth with T-47D breast is 111%; in the assay with BT-549 breast, 96.5%; in the assay on MDA-MB-435 melanoma, 109%; in the assay on SW-620 colon, 121%; in the assay on MCF7 breast it was 86%; in the assay with HCT-116 colon it was 97.9%. The growth is 104% in the assay on HCC-2998 colon and 98.6% in the assay with KM12 colon.

As for `CC(C)n1c(NCCc2ccc(O)c(O)c2)nc2c1c(=O)n(C)c(=O)n2C`, the growth in the assay on T-47D breast was 93.7%; with BT-549 breast, 84.5%; in the assay on MDA-MB-435 melanoma it was 98.5%; with SW-620 colon it was 102%; in the assay on MCF7 breast it was 95.4%; in the assay on HCT-116 colon, 97%. In addition, the growth was 86.9% in the assay on HCC-2998 colon and 91% in the assay on KM12 colon.
